The campaign covered roughly 310,000 compounds. About 2,200 (0.71%) showed an effect of 50% or more. Effects have a minus sign here. The list comes from a sample in which strong results are over-represented; it also holds similar structures and randomly drawn compounds.
These compounds were tested against human ether-à-go-go-related gene (hERG) potassium channel (human, UniProt Q12809) (assay: primary screen, population patch clamp on CHO cells stably expressing hERG; higher = less effect of the substance).
Chain of human ether-à-go-go-related gene (hERG) potassium channel (Q12809 whole entry, looked up): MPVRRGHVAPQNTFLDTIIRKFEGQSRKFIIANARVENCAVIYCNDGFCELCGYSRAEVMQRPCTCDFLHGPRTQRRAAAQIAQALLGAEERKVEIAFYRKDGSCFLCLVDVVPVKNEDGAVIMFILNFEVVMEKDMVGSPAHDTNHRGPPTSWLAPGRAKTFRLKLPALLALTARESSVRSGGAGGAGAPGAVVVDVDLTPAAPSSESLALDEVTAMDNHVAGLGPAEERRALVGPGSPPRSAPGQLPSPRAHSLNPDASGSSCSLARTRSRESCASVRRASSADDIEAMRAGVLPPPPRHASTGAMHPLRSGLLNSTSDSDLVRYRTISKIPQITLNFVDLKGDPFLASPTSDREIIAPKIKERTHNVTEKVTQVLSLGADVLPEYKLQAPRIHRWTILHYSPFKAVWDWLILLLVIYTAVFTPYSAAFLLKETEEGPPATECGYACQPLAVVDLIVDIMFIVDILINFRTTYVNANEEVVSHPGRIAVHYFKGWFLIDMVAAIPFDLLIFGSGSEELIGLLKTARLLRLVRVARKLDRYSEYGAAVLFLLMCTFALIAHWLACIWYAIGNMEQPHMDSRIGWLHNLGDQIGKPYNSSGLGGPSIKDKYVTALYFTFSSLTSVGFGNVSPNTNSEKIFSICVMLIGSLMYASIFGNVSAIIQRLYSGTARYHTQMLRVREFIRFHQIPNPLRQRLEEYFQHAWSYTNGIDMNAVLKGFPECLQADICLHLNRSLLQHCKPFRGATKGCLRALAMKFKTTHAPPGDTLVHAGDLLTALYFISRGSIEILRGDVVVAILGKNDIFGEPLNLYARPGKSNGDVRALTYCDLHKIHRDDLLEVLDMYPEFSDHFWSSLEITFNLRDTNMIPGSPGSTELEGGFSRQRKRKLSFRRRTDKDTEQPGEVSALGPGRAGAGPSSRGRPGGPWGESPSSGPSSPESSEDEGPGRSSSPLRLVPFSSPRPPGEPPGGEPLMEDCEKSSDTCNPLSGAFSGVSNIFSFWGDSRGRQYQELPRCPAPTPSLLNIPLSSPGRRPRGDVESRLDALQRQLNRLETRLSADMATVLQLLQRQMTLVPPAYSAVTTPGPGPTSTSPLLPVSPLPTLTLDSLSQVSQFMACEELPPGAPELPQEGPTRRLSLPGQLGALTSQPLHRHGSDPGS

Row | Structure (SMILES) | hERG current change (%, negative = inhibition) at 1uM [%]
1 | O=C1NCCN(Cc2cccc(Oc3ccccc3)c2)C1CC(=O)N1CCCO1 (stereo not drawn) | 12.1
2 | O=C(Nc1cc(C(=O)N2CCCC2)ccc1N1CCCC1)C1CC1 | -1.85
3 | CCOC(=O)C1(CCc2ccccc2)CCN(Cc2cc(OC)c(OC)cc2OC)CC1 | -68.1
4 | COc1ccccc1Nc1nc(N)nc(CN2CCN(c3ccccc3)CC2)n1 | -3.16
5 | COc1ccc(OC)c(CN2CCC(Cc3ccccc3)CC2)c1.O=C(O)C(=O)O | -61.9
6 | O=[N+]([O-])c1ccc(S(=O)(=O)NCCN2CCOCC2)cc1 | 12.6
7 | CN(c1ccc(O)cc1)c1nc(O)c(C2=c3ccccc3=NC2=O)s1 | 8.57
8 | Cc1c(C(=O)O)c(C(=O)O)nc2ccc(N3CCOCC3)cc12 | 10.3
9 | CCCCNC(=O)N1CCN(c2ccccc2OC)CC1 | 5.81
10 | C=CCn1c(SCC(=O)N(CC)C2CCS(=O)(=O)C2)nc2ccccc2c1=O (stereo not drawn) | -81.6
11 | S=C(N/N=C/c1ccco1)NC1CC2CCC1C2 (stereo not drawn) | 8.84
12 | CCN1CCN(c2c(Cl)cccc2NC(=O)c2ccc([N+](=O)[O-])cc2)CC1 | -15.9
13 | CCc1cc2c(=O)n(Cc3ccco3)c(SCC(=O)NCC3CCCO3)nc2s1 (stereo not drawn) | -60.5
14 | CC(=O)NC(=S)NNC(=O)CCc1ccccc1 | 6.91
15 | CCOc1ccccc1CN1CCN(C2CCSCC2)CC1CCO (stereo not drawn) | -7.19
16 | OCCC1CN(Cc2nc(-c3ccc(F)cc3)cs2)CCN1CCc1ccccc1 (stereo not drawn) | -69.3
17 | COc1ccc(C(=O)N2CCC(C(=O)Nc3ccc(C)cc3)CC2)cc1 | -31.9
18 | Cc1ccc(/C=C/C(=O)N2CCCN(C(=O)/C=C/c3ccc(C)cc3)CC2)cc1 | -53.5
19 | Cc1cc2c(cc1C)C(c1ccsc1)CC(=O)N2 (stereo not drawn) | 9.06
20 | Cc1nc(C)c(C(=O)NCc2ccccc2Cl)o1 | 10.8
21 | CN(CC#CC(O)(c1ccccc1)c1ccccc1)C(C)(C)C | -40.8

Row | Structure (SMILES) | hERG current change (%, negative = inhibition) at 1uM [%]
22 | c1cc2c3c(cccc3c1)C(N1CCOCC1)=N2 | -0.83
23 | COC(=O)c1ccc(CS(=O)(=O)c2ccccc2C)o1 | 2.66
24 | CCN(CC)C(=O)C1CCN(S(=O)(=O)c2ccc(-n3cnnn3)cc2)CC1 | 3.52
25 | O=C(Cn1cccc1C(=O)c1ccccc1)NCCCN1CCc2ccccc2C1 | -41.7
26 | O=C(OCc1ccc([N+](=O)[O-])cc1)c1cc([N+](=O)[O-])ccc1N1CCOCC1 | -67.2
27 | COc1ccc(OC)c(C(O)c2nc3ccccc3n2C(C)C)c1 (stereo not drawn) | 12.9
28 | Cc1[nH]nc2ncc(C(=O)c3cc(Cl)cc(Cl)c3O)cc12 | 10.1
29 | COc1ccc(N2CCc3c(C)nc4c(OC)cccc4c32)cc1 | -28.3
30 | O=C(Cc1c(F)c(F)c(F)c(F)c1F)Nc1nc(-c2ccccc2)cs1 | 9.84
31 | Cc1cccn2c(=O)c3cc(C(=O)NC4CCCCC4)c(=N)n(CCN4CCOCC4)c3nc12 | -51.7
32 | O=c1cccccc1NN=C1CCCCCC1 | 14.1
33 | COc1ccc(-n2c(-c3ccccc3)c[n+]3c2CCC3)cc1.[Br-] | 6.43
34 | COc1cc(O)oc1C=Nc1ccc(Cl)cc1 | 10.9
35 | COc1ccc(C(=O)N2CCN(Cc3ccccc3)CC2)cc1[N+](=O)[O-] | -22.3
36 | Cc1cccn2c(=O)c3cc(C(=O)NC4CCCCC4)c(=N)n(Cc4ccccc4)c3nc12 | -40.2
37 | CC(C)C(NC(=S)NCc1ccccc1)C(=O)O (stereo not drawn) | 12.7
38 | CCOC(=O)c1c(NC(=O)CCS(=O)(=O)c2ccccc2)sc2c1CCN(C)C2.Cl | -9.18
39 | COCCn1c(C)cc(C(=O)CSc2nncn2-c2ccccc2)c1C | 8.85
40 | CCOC(=O)CSc1nc2cc(C(=O)NCC3CCCO3)ccc2c(=O)n1Cc1ccco1 (stereo not drawn) | -18.2
41 | CCC(=O)N1CCN(c2ccccc2NC(=O)c2ccc(-c3cccc([N+](=O)[O-])c3)o2)CC1 | -3.2
42 | Cc1occc1-c1nnc(SCC(=O)NCc2cccs2)n1-c1ccc(F)cc1 | -14

— paper PMC4336329 (PLoS ONE, 2015)
